The panel holds about 83,000 compounds, 20% with a hit somewhere; the sample as a whole holds those more often.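 Activity criterion: percent growth below 10, measured after cells in 96-well plates were exposed to a single compound concentration for 48 hours.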 Activity calls are given as the source filed them.
How the values were obtained:
Experiment in all cases: NCI-60 one-dose screen, 48 h (100 = growth as untreated, 0 = no growth, -100 = all killed)
Details in all cases: 10 µM
[1] = system: DU-145 prostate
[2] = system: K-562 leukemia
[3] = system: MDA-MB-231 breast
[4] = system: RXF 393 renal
[5] = system: SF-268 CNS
[6] = system: SF-295 CNS
[7] = system: SF-539 CNS
[8] = system: UACC-257 melanoma
[9] = system: M14 melanoma
[10] = system: MALME-3M melanoma

Measured: growth

COC(=O)c1ccc(Cn2ccc(=O)[nH]c2=O)cc1
inactive: [1] 105% | [2] 113% | [3] 99.4% | [4] 108% | [5] 119% | [6] 109% | [7] 83.8% | [8] 112% | [9] 102%

O=C(COc1ccc(Cl)cc1Cl)Oc1coc(CSc2nc3ccccc3s2)cc1=O
inactive: [1] 106% | [2] 83% | [10] 93.4% | [3] 86.8% | [5] 102% | [6] 105% | [7] 98.6% | [8] 27.3% | [9] 110%

COc1cc(Cn2c(-c3ccccc3)c(Cl)c3c2-c2oncc2CC3)cc(OC)c1
inactive: [1] 95.9% | [2] 12.9% | [3] 67.5% | [4] 115% | [5] 68.8% | [6] 61% | [7] 93.9% | [8] 86% | [9] 79%

CCOC(=O)c1cc2c(n1Cc1ccccc1)-c1oncc1CC2
inactive: [1] 82.8% | [2] 15.3% | [3] 95.8% | [4] 94.6% | [5] 54.2% | [6] 64.5% | [7] 90.5% | [8] 103% | [9] 99.6%

Cc1ccc(S(=O)(=O)N2CCc3ccccc3CC2)cc1
inactive: [1] 84.1% | [2] 63.9% | [3] 83.7% | [4] 80.3% | [5] 97.5% | [6] 73% | [7] 97% | [8] 52.7% | [9] 80.6%

COc1ccccc1Cn1cc2c(c1-c1ccccc1)CCc1cnoc1-2
inactive: [1] 51.8% | [2] 19% | [3] 56% | [4] 38.3% | [5] 37.5% | [7] 11% | [8] 50% | [9] 34.5%
active: [6] -3.81%

CC(=O)Nc1ccc2c(c1)C(N1CC3CCC(CC3)C1)c1ccccc1-2 (stereo not given)
inactive: [1] 109% | [2] 58.9% | [3] 91.6% | [4] 81.9% | [5] 92.7% | [6] 101% | [7] 97.2% | [8] 84.1% | [9] 102%

COC(=O)CCCCCCCCC(C)c1ccc(C(C)=O)cc1 (stereo not given)
inactive: [1] 108% | [2] 92.3% | [3] 119% | [4] 111% | [5] 104% | [6] 92.1% | [7] 101% | [8] 119% | [9] 121%

O=C(c1ccccc1)C(Sc1ccccc1)c1ccccc1 (stereo not given)
inactive: [1] 29.7% | [2] 84.5% | [3] 89.2% | [4] 80.7% | [5] 92.6% | [6] 113% | [7] 99.5% | [8] 98.8% | [9] 94.5%

COc1ccc(-c2n/c(=C\c3c(O)[nH]c4ccccc34)cc3c2=Nc2ccccc2-3)cc1
active: [2] -8.09% | [5] 5.04% | [9] 3.99%
inactive: [1] 19.1% | [3] 30.6% | [4] 44.8% | [6] 38.5% | [7] 82.6% | [8] 91.8%

[O-]c1c[n+](-c2ccc(Cl)cc2)no1
inactive: [1] 107% | [2] 106% | [3] 80.1% | [4] 116% | [5] 100% | [6] 112% | [7] 119% | [8] 104% | [9] 104%

CC(C)CCN(CCCNc1c2c(nc3cc(Cl)ccc13)CCCC2)CCC(C)C
inactive: [1] 72.1% | [2] 22.7% | [3] 21.8% | [4] 59.9% | [5] 73.9% | [6] 66.7% | [7] 69.8% | [8] 71.4%
active: [9] 4.03%

Cc1ccc(Cl)cc1Nc1nc(C(F)(F)F)ccc1C(=O)N/N=C/c1c(Cl)cccc1Cl
inactive: [9] 11.3%
active: [1] 2.91% | [2] 6.49% | [3] -12.2% | [4] -53.7% | [5] -7.33% | [6] -17.7% | [7] -17% | [8] -27.3%

COc1ccccc1CNCCCN1C(=O)c2ccc3c4c(ccc(c24)C1=O)C(=O)N(CCCNCCNCCCN)C3=O
active: [5] 1.02% | [8] -6.36%
inactive: [1] 16.3% | [2] 10.2% | [3] 20.3% | [4] 25.2% | [6] 51.3% | [7] 14.1% | [9] 46.7%

CC(=O)Nc1nc(C)c(C(=O)N/N=C/c2cccn2C)s1
inactive: [1] 106% | [2] 54.3% | [3] 102% | [4] 119% | [5] 95.9% | [6] 114% | [7] 103% | [8] 120% | [9] 115%

CC(=O)Oc1ccc(C2=Cc3ccc(OC(C)=O)cc3OC2C)cc1 (stereo not given)
inactive: [1] 62.8% | [2] 28.4% | [3] 67.9% | [4] 68.9% | [5] 57.9% | [6] 69.9% | [7] 28% | [8] 81.3% | [9] 49.8%

CCOC(=O)c1cc2c(n1Cc1cc(OC)cc(OC)c1)-c1oncc1CC2
active: [6] -4.53% | [7] -7.41% | [9] 1.54%
inactive: [1] 13.8% | [2] 16.7% | [3] 30.4% | [4] 18.7% | [5] 50.5% | [8] 60.5%

C[C@]12CC[C@H]3[C@@H](CCC4=CC(=O)CC[C@@]43C)[C@@H]1CC[C@@H]2c1csc(N)n1
inactive: [1] 78.2% | [2] 26% | [3] 66.8% | [4] 76.8% | [5] 89.6% | [6] 50.3% | [7] 81% | [8] 49.6% | [9] 61%

O=c1oc2c3ccc4cnccc4c3[nH]c2c2ccccc12
inactive: [1] 16.9% | [2] 21.1% | [3] 68.2% | [5] 23% | [6] 75.6% | [9] 67.3%
active: [10] -80.8% | [7] -72.1% | [8] 1.25%

CC(=O)OC1Oc2ccccc2-c2oc(=O)c(-c3ccc(F)cc3)cc21 (stereo not given)
inactive: [1] 92.4% | [2] 87.7% | [10] 99.5% | [3] 73.1% | [5] 81.4% | [6] 89.1% | [7] 86.4% | [8] 58.6% | [9] 100%

C/C(=N\NC(N)=S)C(C)(C)O
inactive: [1] 93.2% | [2] 37.1% | [3] 77.8% | [4] 96.2% | [5] 95.9% | [6] 79.5% | [7] 102% | [8] 32.6% | [9] 92%

CCCCCCCCCCCCCC[n+]1ccc(C)cc1
active: [1] 5.11% | [2] 9.19% | [3] -40.2% | [4] -19.6% | [5] -32.4% | [6] -67.1% | [7] -33.5% | [8] -21.6% | [9] -72.7%

COc1ccc(-c2nc(SCC(=O)c3ccc(Br)cc3)[nH]c(=O)c2C#N)cc1
inactive: [1] 103% | [2] 96.1% | [3] 105% | [4] 106% | [5] 96.2% | [6] 100% | [7] 111% | [8] 111% | [9] 98.5%

O=C(NNC(=O)c1ccncc1)Nc1ccc([N+](=O)[O-])cc1
inactive: [1] 105% | [2] 75.8% | [3] 109% | [4] 124% | [5] 106% | [6] 99.1% | [7] 94% | [8] 116% | [9] 116%

O=c1[nH]c(=O)n(C2C[C@@H](O)[C@@H](CO)O2)cc1F (stereo not given in full)
active: [2] 9.63% | [6] 8.65% | [7] 5.71% | [9] -6.77%
inactive: [1] 37% | [10] 52.7% | [3] 62.1% | [5] 24.1% | [8] 67.8%

CCN(CC)CCCOC(=O)Nc1ccccc1Cl
inactive: [1] 105% | [2] 99.6% | [3] 110% | [4] 109% | [5] 111% | [6] 113% | [7] 94.7% | [8] 111% | [9] 107%

COc1cc(-c2n/c(=C\c3c(O)[nH]c4ccccc34)cc3c2=Nc2ccccc2-3)cc(OC)c1OC
active: [2] 6.57% | [4] -22.3% | [6] 8.6% | [7] 1.21% | [9] -5.09%
inactive: [1] 11.5% | [3] 10.8% | [5] 19.3% | [8] 56.2%

Nc1cc2c(cc1Cl)-c1ccc(Cl)cc1C2=O
inactive: [1] 105% | [2] 89.9% | [3] 82.5% | [4] 131% | [5] 93.8% | [6] 115% | [7] 78.2% | [8] 103% | [9] 104%

CC1(C)CC(OCCCC[P+](c2ccccc2)(c2ccccc2)c2ccccc2)CC(C)(C)N1O
inactive: [7] 12%
active: [1] 5.39% | [2] -53.4% | [3] -25.7% | [4] -38.1% | [5] 3.46% | [6] -56% | [8] -40.6% | [9] 8.8%

CC(=O)CS(C)(=O)=O
inactive: [1] 106% | [2] 102% | [3] 108% | [4] 111% | [5] 104% | [6] 115% | [7] 109% | [8] 96.4% | [9] 108%

— PubChem BioAssay (NCI)
